Test results from PubChem BioAssay (NCATS).
Results filed as inconclusive are left out. Calls of active or inactive are those of the source. Unless noted, calls come from the whole dose curve; as a rule, active = well fitted curve in the direction sought with a large enough effect; inconclusive = small, poorly fitted or top-dose-only effect, or another doubt; inactive = no such curve, though single readings can be large; an effect the other way counts as inactive or inconclusive.

How the values were obtained:
[1] = target: ATP-dependent 6-phosphofructokinase (Trypanosoma brucei brucei) (UniProt O15648); assay: qHTS Assay to Find Inhibitors of T. brucei phosphofructokinase: hit validation (AID 492961);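 note: luminescence reports ADP formed as PFK phosphorylates fructose-6-phosphate with ATP; % is set by controls: 0 for no effect and ±100 for the full control effect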
Outline: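 Compounds titrated; %activity normalized to 0x and 1x enzyme controls, curve-fitted. Readout: ADP-Glo luminescence after 45 min room-temperature reaction of 1.25 nM PFK, 0.1 mM ATP, 0.5 mM F6P, pH 8.0.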

[2] = tested on: AA1029; assay: qHTS profiling for inhibitors of Plasmodium falciparum proliferation (AID 504749); note: nearly all actives have a fitted effect of over 60% in size; note: potency is the fitted concentration of half-maximal effect; settings: P. falciparum in erythrocytes, SYBR Green DNA, 72 h; series mostly up to 12.8 µM
Outline: (§1)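 SYBR Green fluorescence (ex 485 nm, em 535 nm) reports parasite DNA after 72 h compound exposure of infected red cells at 0.3% parasitemia, 2.5% hematocrit; signal normalized to 0.29 uM artemisinin and vehicle wells.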

[3] = tested on: CP194; assay: as above; settings: P. falciparum in erythrocytes, SYBR Green DNA, 72 h; series mostly up to 12.8 µM
Outline: as §1

[4] = tested on: CP203; assay: as above; settings: P. falciparum in erythrocytes, SYBR Green DNA, 72 h; series mostly up to 12.8 µM
Outline: as §1

[5] = tested on: CP215; assay: as above; settings: P. falciparum in erythrocytes, SYBR Green DNA, 72 h; series mostly up to 12.8 µM
Outline: as §1

[6] = tested on: CP265; assay: as above; settings: P. falciparum in erythrocytes, SYBR Green DNA, 72 h; series mostly up to 12.8 µM
Outline: as §1

[7] = tested on: CP335; assay: as above; settings: P. falciparum in erythrocytes, SYBR Green DNA, 72 h; series mostly up to 12.8 µM
Outline: as §1

[8] = tested on: DFO2036; assay: as above; settings: P. falciparum in erythrocytes, SYBR Green DNA, 72 h; series mostly up to 12.8 µM
Outline: as §1

[9] = tested on: DIV14; assay: as above; settings: P. falciparum in erythrocytes, SYBR Green DNA, 72 h; series mostly up to 12.8 µM
Outline: as §1

[10] = tested on: GB4; assay: as above; settings: P. falciparum in erythrocytes, SYBR Green DNA, 72 h; series mostly up to 12.8 µM
Outline: as §1

[11] = target: Luciferin 4-monooxygenase (Photinus pyralis) (UniProt P08659); assay: Biochemical firefly luciferase enzyme assay for NPC (AID 624030);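 note: purified P. pyralis luciferase at 10 nM with luciferin and ATP substrate; 0% = DMSO and -100% = full luciferase inhibition by PTC124 control; nearly all actives have a fitted effect of over 70% in size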
Outline: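 Purified P. pyralis luciferase at 10 nM in 50 mM Tris Acetate (final), luminescence read within 5 minutes of enzyme addition to compounds. Activity normalised to PTC124 versus DMSO; concentration-response curves classed by r2, magnitude and activity.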

[12] = S16 Schwann cell PMP22 intronic element firefly luciferase assay (AID 624032);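 note: plate controls were DMSO for no effect and PTC124 positive control mean for full effect; nearly all actives have a fitted effect of over 30% in size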
Outline: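 Rat S16 Schwann cells stably carrying firefly luciferase driven by a PMP22 intronic element, in 10% FBS, treated 24 h at 37 C. ONE-Glo luminescence normalized to PTC124 control and DMSO (0%); curves classed by r2, magnitude and activity.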

[13] = S16 Schwann cell PMP22 intronic element beta-lactamase assay (AID 624044; calls by dose curve;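 note: 0% = DMSO and -100% = potassium clavulanate positive control; nearly all actives have a fitted effect of over 15% in size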)
Outline: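 Beta-lactamase reporter under a PMP22 intronic regulatory element in stable S16 rat Schwann cells; 24 h compound exposure. 460 nm blue signal normalized between DMSO (0%) and potassium clavulanate, with 535 nm FRET tracking viability; curves classed by r2 and response.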

[14] = tested on: 7G8; assay: qHTS profiling for inhibitors of Plasmodium falciparum proliferation (AID 504749); note: nearly all actives have a fitted effect of over 60% in size; note: potency is the fitted concentration of half-maximal effect; settings: P. falciparum in erythrocytes, SYBR Green DNA, 72 h; series mostly up to 12.8 µM
Outline: as §1

[15] = Confirmation and Secondary Assay for Modulators of Hemoglobin Beta Chain Splicing at IVS2 654 locus (AID 910);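 note: HeLa cells stably carrying EGFP split by mutant beta-globin IVS2-654 intron; % of control where 0% means no effect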
Outline: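 HeLa cells stably expressing EGFP interrupted by β-globin IVS2-654 intron, seeded overnight in Opti-MEM/2% FCS, then treated 2 days at 37 °C. Restored splicing read as total peak GFP intensity per well by laser scanning cytometry (488 nm excitation, 500–520 nm emission); 500 nM antisense PNA as control.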

[16] = Confirmation and Secondary Assay for Modulators of Hemoglobin Beta Chain Splicing at IVS2 705 locus (AID 930);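 note: HeLa cells stably expressing the EGFP-705 splicing reporter; GFP fluorescence per well restored by corrected splicing of the IVS2-705 intron in EGFP; % of control where 0% means no effect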
Outline: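 Assay measures total GFP intensity per well in HeLa EGFP-705 cells after 2 days with compound; mis-splicing normally truncates EGFP, so fluorescence indicates corrected splicing.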

[17] = target: Cytochrome P450 2D6 (Homo sapiens) (UniProt P10635); assay: qHTS Assay for Inhibitors and Substrates of Cytochrome P450 2D6 (AID 891); note: nearly all actives have a fitted effect of over 60% in size; note: potency is the fitted concentration of half-maximal effect;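 for activity change, negative = inhibition: luciferin methyl ether substrate demethylated by CYP2D6 with NADPH regeneration; % is set by controls: 0 for no effect and ±100 for the full control effect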
Outline: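 Luminescent read-out of luciferin formed by 5 nM human CYP2D6 demethylating 30 uM Luciferin-ME EGE (Km level) over 60 min at room temperature after NADPH regeneration addition. Data normalized to full inhibition by 1.43 uM quinidine.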

[18] = target: Cytochrome P450 3A4 (Homo sapiens) (UniProt P08684); assay: qHTS Assay for Activators of Cytochrome P450 3A4 (AID 885); note: nearly all actives have a fitted effect of over 65% in size
Outline: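 Activators are scored by enhanced luminescence from CYP3A4 conversion of luciferin-PPXE (25uM, equal to KM) to luciferin, after 60 min at RT with an NADPH-regenerating system.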

ATP-dependent 6-phosphofructokinase (Trypanosoma brucei brucei), sequence (O15648 whole entry, looked up): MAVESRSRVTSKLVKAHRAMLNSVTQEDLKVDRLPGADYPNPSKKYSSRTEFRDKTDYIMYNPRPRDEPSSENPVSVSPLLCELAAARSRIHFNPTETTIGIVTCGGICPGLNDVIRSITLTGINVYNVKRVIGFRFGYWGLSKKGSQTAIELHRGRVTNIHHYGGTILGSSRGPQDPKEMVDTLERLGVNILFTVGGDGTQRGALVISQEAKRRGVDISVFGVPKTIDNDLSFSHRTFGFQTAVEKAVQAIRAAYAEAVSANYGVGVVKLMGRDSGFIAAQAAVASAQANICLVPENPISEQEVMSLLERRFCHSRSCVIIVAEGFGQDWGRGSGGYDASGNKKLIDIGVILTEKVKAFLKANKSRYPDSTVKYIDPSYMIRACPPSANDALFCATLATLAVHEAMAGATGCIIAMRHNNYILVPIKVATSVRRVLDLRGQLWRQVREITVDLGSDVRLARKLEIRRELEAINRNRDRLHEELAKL
Luciferin 4-monooxygenase (Photinus pyralis), sequence (P08659 whole entry, looked up): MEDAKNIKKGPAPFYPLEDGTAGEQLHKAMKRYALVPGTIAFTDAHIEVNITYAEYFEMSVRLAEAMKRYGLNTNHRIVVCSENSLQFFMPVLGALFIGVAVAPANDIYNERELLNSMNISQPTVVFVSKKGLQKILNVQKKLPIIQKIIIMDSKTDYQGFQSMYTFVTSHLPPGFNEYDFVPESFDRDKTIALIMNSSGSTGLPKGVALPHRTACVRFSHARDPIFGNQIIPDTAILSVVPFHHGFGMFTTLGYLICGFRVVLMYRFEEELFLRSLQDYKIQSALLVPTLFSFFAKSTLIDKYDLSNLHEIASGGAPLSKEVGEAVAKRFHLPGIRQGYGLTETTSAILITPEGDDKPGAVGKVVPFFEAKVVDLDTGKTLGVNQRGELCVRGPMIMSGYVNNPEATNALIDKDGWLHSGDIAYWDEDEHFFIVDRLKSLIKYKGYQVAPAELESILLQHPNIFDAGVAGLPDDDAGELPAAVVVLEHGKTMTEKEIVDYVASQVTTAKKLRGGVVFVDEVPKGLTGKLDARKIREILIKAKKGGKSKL
Cytochrome P450 3A4 (Homo sapiens), sequence (P08684 whole entry, looked up): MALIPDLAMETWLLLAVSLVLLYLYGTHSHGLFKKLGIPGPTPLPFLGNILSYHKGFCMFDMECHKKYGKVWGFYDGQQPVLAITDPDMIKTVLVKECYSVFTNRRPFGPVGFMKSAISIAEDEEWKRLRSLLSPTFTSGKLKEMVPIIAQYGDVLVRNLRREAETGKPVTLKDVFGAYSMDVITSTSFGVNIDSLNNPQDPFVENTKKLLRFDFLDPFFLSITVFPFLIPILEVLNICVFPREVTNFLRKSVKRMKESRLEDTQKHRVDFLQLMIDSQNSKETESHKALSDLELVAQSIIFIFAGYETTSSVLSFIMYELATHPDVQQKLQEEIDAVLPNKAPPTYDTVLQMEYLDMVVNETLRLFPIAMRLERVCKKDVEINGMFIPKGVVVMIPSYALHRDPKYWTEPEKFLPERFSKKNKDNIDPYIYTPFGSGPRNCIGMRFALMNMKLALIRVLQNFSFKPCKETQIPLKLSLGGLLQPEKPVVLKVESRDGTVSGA
Cytochrome P450 2D6 (Homo sapiens), sequence (P10635 whole entry, looked up): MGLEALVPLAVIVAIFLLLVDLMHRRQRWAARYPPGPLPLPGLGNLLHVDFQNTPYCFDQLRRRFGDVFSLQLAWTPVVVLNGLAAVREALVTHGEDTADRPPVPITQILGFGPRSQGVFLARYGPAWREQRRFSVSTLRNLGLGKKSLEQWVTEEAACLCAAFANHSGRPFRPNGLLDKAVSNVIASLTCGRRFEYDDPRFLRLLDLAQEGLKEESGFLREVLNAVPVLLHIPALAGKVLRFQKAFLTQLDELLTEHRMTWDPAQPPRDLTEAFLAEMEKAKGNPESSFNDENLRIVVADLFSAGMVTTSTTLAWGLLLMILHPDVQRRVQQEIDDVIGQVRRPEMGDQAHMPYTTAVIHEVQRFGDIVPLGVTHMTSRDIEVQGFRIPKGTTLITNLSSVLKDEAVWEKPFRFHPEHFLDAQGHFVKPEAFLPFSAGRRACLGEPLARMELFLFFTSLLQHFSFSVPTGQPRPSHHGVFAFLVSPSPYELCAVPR

CC(C)(C)NC(=O)[C@@H]1CC[C@@H]2[C@@H]3CC[C@@H]4NC(=O)C=C[C@@]4(C)[C@H]3CC[C@]21C
inactive: outcome [1] | Potency [2] | Potency [3] | Potency [4] | Potency [5] | Potency [6] | Potency [7] | Potency [8] | Potency [9] | Potency [10]

C1CCN2C[C@@H]3C[C@@H](CN4CCCC[C@H]34)[C@H]2C1
inactive: outcome [1] | Potency [11] | Potency [12] | Potency [13] | Potency [14] | Potency [2] | Potency [3] | Potency [4] | Potency [6] | Potency [7] | Potency [9] | Potency [10]

Cc1ncc([N+](=O)[O-])n1C[C@H](O)CCl
inactive: outcome [1] | Potency [11] | Potency [14] | Potency [2] | Potency [3] | Potency [4] | Potency [5] | Potency [6] | Potency [7] | Potency [8] | Potency [9] | Potency [10]

Cc1onc(-c2ccccc2Cl)c1C(=O)N[C@H]1C(=O)N2[C@H]1SC(C)(C)[C@H]2C(=O)O
inactive: outcome [1] | Potency [13] | Potency [2] | Potency [3] | Potency [4] | Potency [5] | Potency [6] | Potency [7] | Potency [9] | Potency [10]

CC[C@H]1NC(=O)c2cc(S(N)(=O)=O)c(Cl)cc2N1
inactive: outcome [1] | Potency [11] | Potency [14] | Potency [2] | Potency [3] | Potency [4] | Potency [6] | Potency [7] | Potency [8] | Potency [9] | Potency [10]

CC(=C(CCOP(=O)(O)O)SC(=O)c1ccccc1)N(C=O)Cc1cnc(C)nc1N
inactive: Potency [15] | Potency [16] | outcome [1] | Potency [11] | Potency [12] | Potency [13] | Potency [2] | Potency [3] | Potency [4] | Potency [5] | Potency [6] | Potency [7] | Potency [8] | Potency [9] | Potency [10]

C=C1c2c(Cl)ccc(O)c2C(O)=C2C(=O)[C@@]3(O)C(O)=C(C(N)=O)C(=O)[C@@H](N(C)C)[C@@H]3[C@@H](O)[C@H]12
active: Potency [14] 3160 nM
inactive: outcome [1] | Potency [11] | Potency [13] | Potency [4] | Potency [5] | Potency [6] | Potency [9]

CC(=O)OCC(=O)[C@@]12OC(C)(C)O[C@@H]1C[C@H]1[C@H]3C[C@H](F)C4=CC(=O)C=C[C@@]4(C)[C@]3(F)[C@H](O)C[C@@]12C
inactive: Potency [11] | Potency [12] | Potency [2] | Potency [3] | Potency [4] | Potency [5] | Potency [6] | Potency [7] | Potency [8] | Potency [9] | Potency [10]

NC[C@@H]1O[C@H](O[C@H]2[C@H](O)[C@H](O[C@@H]3O[C@H](CO)[C@@H](O)[C@H](N)[C@@H]3O)[C@@H](N)C[C@H]2N)[C@@H](O)[C@H](O)[C@@H]1O
inactive: Potency [11] | Potency [12] | Potency [14] | Potency [2] | Potency [3] | Potency [4] | Potency [5] | Potency [6] | Potency [7] | Potency [9] | Potency [10]

CCCC(=O)Nc1ccc(OC[C@@H](O)CNC(C)C)c(C(C)=O)c1
inactive: Potency [11] | Potency [12] | Potency [13]

CCCCC[C@H](O)/C=C\[C@@H]1[C@H](O)CC(=O)[C@@H]1CCCCCCC(=O)O
inactive: outcome [1] | Potency [11] | Potency [12] | Potency [2] | Potency [4] | Potency [5] | Potency [6] | Potency [7] | Potency [8]

C[N+](C)(CCCOc1ccccc1)c1ccccc1
active: Potency [17] 15.8 nM

NC[C@@H]1O[C@@H](O[C@H]2[C@H](O)[C@H](O[C@@H]3O[C@H](CO)[C@@H](O)[C@H](N)[C@@H]3O)[C@@H](N)C[C@H]2N)[C@H](N)C[C@@H]1O
inactive: Potency [11] | Potency [12] | Potency [13] | Potency [14] | Potency [2] | Potency [3] | Potency [4] | Potency [5] | Potency [6] | Potency [7] | Potency [8] | Potency [9] | Potency [10]

COc1cc(OC)c2c(c1Cl)O[C@@]1(C2=O)[C@H](C)CC(=O)C[C@@H]1OC
inactive: Potency [18]

C[C@H](CCC(=O)O)[C@H]1CC[C@@H]2[C@@H]3[C@@H](O)C[C@H]4C[C@@H](O)CC[C@@]4(C)[C@H]3CC[C@@]21C
inactive: Potency [11] | Potency [12] | Potency [13] | Potency [14] | Potency [2] | Potency [3] | Potency [4] | Potency [5] | Potency [7] | Potency [9] | Potency [10]

CC(C)(N=NC(C)(C)C(=N)N)C(=N)N
inactive: Potency [18] | activity change, negative = inhibition [17] 23.6% [at 11.4 µM] | Potency [15] | Potency [16]

c1ccc2c(c1)CCC[C@@H]2C1=NCCN1
inactive: outcome [1] | Potency [11] | Potency [12] | Potency [14] | Potency [2] | Potency [3] | Potency [4] | Potency [5] | Potency [6] | Potency [7] | Potency [8] | Potency [9] | Potency [10]
